The values below come from paper PMC5540273 (PLoS ONE, 2017).

Some test systems named below: STK36; STK39; SYK; SgK110; TAOK1; TAOK2; TAOK3; TBK1; TEC; TESK1; TGFBR1; TGFBR2; TIE1; TLK1; TLK2; TNIK; TNK1; TNK2.
What all share (conditions): concentration: 1 μM, replicates: in singlicate; n = 1
In another assay the test system is T1, TAK1.
T1 construct: gene MAP3K7

In a further assay the test system is T2, TIE2.
T2 construct: gene TEK
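Further: KINOMEscan kinase panel screen.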

Take `c1ccc(Oc2ccc(Nc3ccnc4cc(-c5ccc(CN6CCCCC6)o5)ccc34)cc2)nc1` [GW567143]: the “%Inh” value with STK36, in the assay with STK39, in the assay on SYK, in the assay on SgK110, with TAK1 and in the assay on TAOK1 was 0% each time. Also, the “%Inh” value stood at 0% in the assay on TAOK2; 0% with TAOK3; 0% in the assay with TBK1; 41% in the assay with TEC; 16% in the assay on TESK1; 0% in the assay on TGFBR1. Besides, the “%Inh” value was found to be 0% in the assay with TGFBR2; 23% in the assay on TIE1; 0% in the assay with TIE2; 0% with TLK1; 0% in the assay with TLK2; 14% in the assay with TNIK. For the same molecule, the results for the “%Inh” value in the assay on TNK1 and in the assay on TNK2 were 56% and 36%, respectively.
Regarding `Cc1cccc(Nc2nc(NCCN)ncc2C(N)=O)c1` [GSK1292139], the “%Inh” value in the assay on STK36 is given as 0%; in the assay on STK39, 14%; in the assay with SYK it was 97%; in the assay with SgK110, 91.1%; in the assay on TAK1, 83%; in the assay on TAOK1, 15%. In addition, the “%Inh” value in the assay on TAOK2 was found to be 66%; in the assay on TAOK3 it was 9%; in the assay on TBK1 it was 28%; with TEC, 40%; in the assay with TESK1, 0%; in the assay with TGFBR1, 0%. Also, the “%Inh” value in the assay on TGFBR2 was found to be 0%; with TIE1 it was 0%; in the assay with TIE2 it was 0%; with TLK1, 18%; with TLK2 it was 17%; in the assay on TNIK, 89%. In addition, the “%Inh” value with TNK1 and in the assay with TNK2 was 0% each time.
For `Cc1ccc(O)cc1Nc1ccnc2cc(-c3ccc(CN4CCCCC4)o3)ccc12` [GW557777], the “%Inh” value is 0% in the assay on STK36; 0% with STK39; 69% in the assay on SYK; 0% with SgK110; 35% in the assay with TAK1; 0% in the assay on TAOK1. Moreover, the “%Inh” value in the assay on TAOK2 is 0%; in the assay on TAOK3, 0%; in the assay with TBK1 it was 0%; in the assay with TEC it was 21%; in the assay with TESK1 it was 0%; in the assay with TGFBR1, 47%. Also, the “%Inh” value was 98% in the assay with TGFBR2; 61% in the assay on TIE1; 57% in the assay with TIE2; 23% with TLK1; 5% with TLK2; 24% with TNIK. Further, the “%Inh” value was 0% in the assay with TNK1 and 26% in the assay with TNK2.
Consider `CN(C)CCNS(=O)(=O)c1ccc(-c2ccnc3[nH]ccc23)cc1` [GSK977620], for which the “%Inh” value in the assay on STK36 is given as 0%; with STK39, 5%; in the assay with SYK it was 31%; in the assay with SgK110, 0%; in the assay with TAK1, 1%; in the assay on TAOK1, 3%. Also, the “%Inh” value stood at 0% in the assay with TAOK2; 0% in the assay on TAOK3; 0% in the assay with TBK1; 0% in the assay with TEC; 74% in the assay with TESK1; 0% in the assay with TGFBR1. The “%Inh” value amounted to 0% with TGFBR2; 32% in the assay with TIE1; 0% in the assay with TIE2; 7% in the assay on TLK1; 7% in the assay on TLK2; 0% in the assay with TNIK. In addition, the “%Inh” value in the assay with TNK1 is 0%; in the assay on TNK2 it was 7%.
For `N#Cc1cnc2cc(-c3cnc(CNCCN4CCOCC4)s3)ccc2c1Nc1ccc(Oc2ccccc2)cc1` [GW664114], the “%Inh” value in the assay on STK36 is recorded as 7%; in the assay on STK39 it was 0%; in the assay on SYK it was 82%; in the assay with SgK110 it was 0%; with TAK1, 12%; in the assay on TAOK1, 0%. Also, the “%Inh” value stood at 0% with TAOK2; 0% with TAOK3; 34% in the assay with TBK1; 88% in the assay with TEC; 6% in the assay on TESK1; 6% in the assay with TGFBR1. Moreover, the “%Inh” value in the assay with TGFBR2 was determined as 0%; in the assay with TIE1, 11%; with TIE2, 6%; in the assay on TLK1, 21%; in the assay on TLK2, 11%; with TNIK, 92.9%. Moreover, the “%Inh” value in the assay on TNK1 came to 99%; with TNK2 it was 94.6%.
For the molecule `Cc1cc(-c2ccnc(Nc3cccc(C#N)c3)n2)cc(C)c1O` [GSK1440913], the “%Inh” value in the assay with STK36 turned out to be 38%; in the assay on STK39, 8%; in the assay on SYK, 83%; with SgK110, 0%; in the assay with TAK1 it was 54%; in the assay with TAOK1, 77%. Further, the “%Inh” value with TAOK2 was found to be 22%; in the assay with TAOK3, 42%; in the assay with TBK1 it was 35%; in the assay with TEC, 19%; in the assay with TESK1, 47%; in the assay with TGFBR1 it was 0%. In addition, the “%Inh” value in the assay on TGFBR2 is 0%; in the assay on TIE1, 74%; with TIE2, 0%; in the assay on TLK1, 16%; in the assay with TLK2 it was 0%; in the assay on TNIK, 68%. The “%Inh” value in the assay on TNK1 amounted to 0%; in the assay on TNK2, 18%.
Take `Cl.Cl.NC(CNC(=O)c1cc(Br)c(-c2ccnc3[nH]ccc23)s1)c1ccccc1` (stereo not shown) [GSK1322949]: the “%Inh” value with STK36 came to 0%; in the assay on STK39 it was 5%; in the assay on SYK it was 27%; in the assay with SgK110 it was 0%; with TAK1 it was 36%; in the assay with TAOK1, 66%. Moreover, the “%Inh” value in the assay with TAOK2 stood at 3%; in the assay on TAOK3, 44%; with TBK1 it was 20%; in the assay with TEC, 1%; with TESK1 it was 37%; with TGFBR1, 10%. The “%Inh” value was found to be 32% in the assay on TGFBR2; 33% in the assay with TIE1; 6% in the assay with TIE2; 31% with TLK1; 12% in the assay with TLK2; 59% with TNIK. In addition, the results for the “%Inh” value in the assay on TNK1 and in the assay on TNK2 were 14% and 10%, respectively.
Consider `N#CC1(c2cccc(C(=O)Nc3cccc(Oc4ccc5nc(NC(=O)C6CC6)sc5n4)c3)c2)CC1`, for which the “%Inh” value with STK36 is 0%; with STK39 it was 0%; in the assay with SYK, 22%; with SgK110, 17%; in the assay on TAK1 it was 0%; in the assay with TAOK1, 0%. Moreover, the “%Inh” value in the assay with TAOK2 amounted to 28%; with TAOK3, 0%; with TBK1 it was 15%; with TEC, 0%; in the assay with TESK1 it was 9%; in the assay on TGFBR1, 0%. The “%Inh” value in the assay on TGFBR2 stood at 0%; in the assay on TIE1 it was 73%; in the assay with TIE2, 37%; in the assay on TLK1, 0%; in the assay with TLK2 it was 0%; in the assay with TNIK, 53%. Also, the “%Inh” value amounted to 76% in the assay with TNK1 and 0% in the assay on TNK2.
